An excerpt weighted towards active compounds, which were near 2.9% of everything screened.
TSHR antag – Antagonists of the Thyroid Stimulating Hormone Receptor: HTS campaign; actives 0.2% (n = 330,000); TSHR-expressing cells, TSH-stimulated cAMP HTRF, 2 h; hits give low values; activity change, negative = inhibition, % at 11.5 µM; Thyrotropin receptor (Homo sapiens), P16473; AID 504810, 2011;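 active = activity change below a set negative limit, meaning inhibition stronger than a set level, cut at about -70% in these data; inconclusive = activity change between two set negative limits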; also: % is scaled to controls: 0 for no effect and ±100 for the full control effect
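Cell-based HTRF cAMP assay; TSHR cells + compound, TSH EC80 (4nM final), 2 h, 37 deg C. Lysis with anti-cAMP cryptate and cAMP-d2, 30 min RT, read 665/620 nm.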
D3 antag – qHTS of D3 Dopamine Receptor Antagonist: qHTS. D3R cells, DiscoveRx beta-arrestin luminescence, antagonist mode; hits give low values. actives 2.5% (n = 360,000). D(3) dopamine receptor (Homo sapiens), P35462. max response, negative = inhibition, %; in the data active = max response below about -50%; inconclusive = no clear call, values can overlap the other calls; also: % is scaled to controls: 0 for no effect and ±100 for the full control effect
Target sequence (P35462 whole entry, looked up): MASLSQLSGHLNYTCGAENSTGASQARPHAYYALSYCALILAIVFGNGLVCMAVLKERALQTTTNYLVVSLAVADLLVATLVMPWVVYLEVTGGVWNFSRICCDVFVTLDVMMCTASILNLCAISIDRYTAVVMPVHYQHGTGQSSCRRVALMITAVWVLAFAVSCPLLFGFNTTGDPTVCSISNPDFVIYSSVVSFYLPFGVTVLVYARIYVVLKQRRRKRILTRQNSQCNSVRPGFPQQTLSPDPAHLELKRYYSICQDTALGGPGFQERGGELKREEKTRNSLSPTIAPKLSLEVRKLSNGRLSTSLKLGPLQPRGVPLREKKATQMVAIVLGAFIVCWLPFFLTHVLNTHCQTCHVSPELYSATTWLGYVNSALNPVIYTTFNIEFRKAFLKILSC
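Cells expressing the human receptor were seeded at 1500 cells/well, incubated overnight at 37 degrees C in 5% CO2, then exposed to library compounds with dopamine controls for 90 minutes at 37 degrees C before luminescent detection.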
D3 ag – qHTS of D3 Dopamine Receptor Agonist: qHTS; D(3) dopamine receptor (Homo sapiens), P35462; max activation, %; AID 652048, 2013; actives 0.58% (n = 410,000); D3R DiscoveRx beta-arrestin cells, luminescence, 90 min; in the data active = max activation above about 30%; also: 0% is about no effect
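Agonist-mode cell screen: cells plated at 1500/well and incubated overnight at 37 °C, then exposed to library compounds for 90 min at 37 °C. Detection reagent was added for 30–60 min at room temperature, and luminescence was read.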
B2AR arrestin – qHTS assay of beta-arrestin-biased ligands of beta2-adrenergic receptor | Beta-2 adrenergic receptor (Homo sapiens), P07550 | beta-arrestin recruitment to beta2AR, cell-based reporter | actives 0.02% (n = 330,000) | Potency, µM (titrated, usually from 46.1 µM), inactives show at the top dose activation, actives largely listed as activators | AID 492947, 2010; active = well fitted activation curve with a large enough effect; inconclusive = small, poorly fitted or top-dose-only effect;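 also: potency is read from the fitted curve at half-maximal effect; 0% = DMSO controls and full agonism = EC100 isoproterenol or metaproterenol; nearly all actives have a fitted effect of over 65% in size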
Active calls of the source: *; ! = not active in a repeat.

Screening O=[N+]([O-])c1c(NCCCO)cc(N2CCN(Cc3ccc4c(c3)OCO4)CC2)c2nonc12 returned TSHR antag -11.1, D3 antag 11.5, D3 ag 5.3 and B2AR arrestin -0.7%.
Cc1ccc(NC(=O)c2cc(S(=O)(=O)N3CCCC3)cn2C)cc1 was read as TSHR antag 11.2, D3 antag 5.8, D3 ag 1.4 and B2AR arrestin -0.1%.
CC[C@H](C)[C@H]1CNC(=S)N1CC1CCN(CCCC2CCCC2)CC1 was read as D3 antag -77.8* and D3 ag -43.5.
CCc1ccccc1NC(=O)Cn1nc(-c2cc(C)ccc2C)c2c(c1=O)CCCC2 was read as D3 ag 3.0.
Screening C[C@]1(O)CC(=O)C=C[C@H]1Nc1ccccc1 returned D3 antag -51.7* and D3 ag -21.0.
For Cc1cc(CN2CCN(c3ccccc3F)CC2)cs1 the results were D3 ag 0.1.
Screening COc1ccc(CN2CCC(Cc3ccccc3)CC2)c(C)c1C returned TSHR antag 15.0, D3 antag -19.5, D3 ag -21.9 and B2AR arrestin -0.8%.
For CCOC(=O)C(=Cc1ccc(Br)cc1)C(=O)OCC the results were TSHR antag 21.6, D3 antag -107.9*, D3 ag -17.3 and B2AR arrestin -0.7%.
S=C1NCCN1CC1CCN(CCC23CC4CC(CC(C4)C2)C3)CC1 was read as D3 antag -16.2 and D3 ag -39.7.
COCc1ccc(O)c2ncccc12 was read as TSHR antag -7.5, D3 antag -78.4*, D3 ag -26.3 and B2AR arrestin inconclusive.
For CCC(C)C(=O)Nc1ccc(OC)cc1OC (centres undefined) the results were TSHR antag -3.4, D3 antag 7.6, D3 ag 0.8 and B2AR arrestin 0.0%.
`O=C(c1cc2cc(F)ccc2[nH]1)N1CCN(Cc2ccc3c(c2)OCO3)CC1` gave TSHR antag -12.2, D3 antag -86.4*, D3 ag -12.7 and B2AR arrestin 0.1%.
For CC(=O)Nc1nonc1-c1nc2ccccc2n1Cc1ccccc1Br the results were D3 ag -4.2.
Screening CCOCCOC(=O)c1ccc2c(c1)N(Cc1ccccc1C#N)C(=O)c1ccccc1S2(=O)=O returned D3 ag -9.5.
Cc1nc2c(-c3ccccc3)c(C)nn2c(C)c1CCC(=O)Nc1ccccc1F was read as D3 ag 14.7.
For C=C(C)c1cccc(C(C)(C)NC(=O)NC2CCN(Cc3ccccc3)CC2)c1 the results were TSHR antag 5.2, D3 antag -76.8*, D3 ag -15.3 and B2AR arrestin inconclusive.
`CCCOc1ccc(C(=O)NCC(c2cccs2)N(C)C)cc1` (centres undefined) gave TSHR antag 6.6, D3 antag -1.9, D3 ag -3.1 and B2AR arrestin -0.9%.
O=C(NCc1ccc(F)cc1)c1ccncc1 was read as TSHR antag -121.3*, D3 antag 11.4, D3 ag 0.8 and B2AR arrestin 0.1%.
Screening N#CC(C#N)=C1C=CC=CN1/C(=C\c1ccccc1Cl)C(=O)c1ccccc1 returned TSHR antag 18.8, D3 antag -103.8*, D3 ag -12.8 and B2AR arrestin -0.6%.
`Oc1ccc(C=NNC(=S)Nc2ccc(F)cc2)c(O)c1` gave D3 antag 27.4 and D3 ag 33.0*.
Screening Cc1cccc(C)c1OCC(=O)N1CCC(c2nc3ccccc3o2)CC1 returned D3 ag 13.4.
`O=C(NCc1ccccc1)C1COc2ccccc2O1` (centres undefined) gave TSHR antag 11.9, D3 antag 14.9, D3 ag -5.2 and B2AR arrestin -0.5%.
Screening O=C(CCn1c(=O)c2cccn2c2cccnc21)NCCCN1CCN(c2ccc(F)cc2)CC1 returned D3 antag -67.4* and D3 ag -4.3.
`O=C1O[C@@H]2[C@@H](O)[C@H](O)O[C@@H]2[C@H]1O` gave D3 ag -6.9.
CC(=O)N1CCc2cc(Br)cc(S(=O)(=O)N3CCC(C(=O)O)CC3)c21 was read as TSHR antag -105.6*, D3 antag 4.7, D3 ag -17.8 and B2AR arrestin -0.1%.
Screening CCOC(=O)/C(C)=N/NC(=O)c1ccc([N+](=O)[O-])cc1 returned TSHR antag -6.4, D3 antag -19.5, D3 ag -10.4 and B2AR arrestin 0.3%.
For CC(O)(c1cccc(F)c1)c1nc(/C=C/c2ccccc2)cs1 (centres undefined) the results were D3 antag -87.9* and D3 ag -17.8.
Cc1ccc(CS(=O)(=O)c2ncc(Cl)c(C(=O)Nc3nc4ccc(C)cc4s3)n2)cc1 was read as D3 ag -13.1.
Screening C[C@@H]1COC(=O)[C@H](Cc2ccc(F)cc2)C/C=C\C[C@@H](CC(=O)NCCO)C(=O)N1 returned TSHR antag 1.9, D3 antag 9.9, D3 ag 36.8* and B2AR arrestin -0.1%.
`CN(CC(=O)Nc1ccc2c(c1)OCO2)S(=O)(=O)c1cccs1` gave TSHR antag 1.2, D3 antag 4.9, D3 ag -4.9 and B2AR arrestin -1.6%.
For c1ccc(-c2ccccc2OCCCN2CCCCCC2)cc1 the results were TSHR antag -3.1, D3 antag inconclusive, D3 ag -1.3 and B2AR arrestin -0.2%.
`Cc1cccc(CN2CCN(CC(=O)O)C2=O)c1` gave TSHR antag 3.4, D3 antag -108.6*, D3 ag -0.9 and B2AR arrestin -1.2%.
Screening COc1ccc(CCNC(=O)c2cnc3sc(N4CCCCCC4)nn3c2=O)cc1 returned D3 ag -3.4.
Screening CCOc1cc(C(=O)NN=C2CCCC2)cc(OCC)c1OCC returned TSHR antag 0.0, D3 antag -50.8*, D3 ag -11.8 and B2AR arrestin 2.9%.
Cc1ccc(C2(C)NC(=O)N(CC(=O)N3CCN(S(=O)(=O)c4cccs4)CC3)C2=O)cc1 (centres undefined) was read as TSHR antag 5.2, D3 antag -53.4*, D3 ag 0.7 and B2AR arrestin 0.3%.
COc1ccc(S(=O)(=O)Cc2ccc(C(=O)NCCCN3CCc4ccccc4C3)o2)cc1 was read as TSHR antag -1.1, D3 antag -91.6*, D3 ag -15.8 and B2AR arrestin -0.4%.
